PINK1 modulator = modulators of PINK1 expression; PINK1 immunofluorescence, high-content cytometry, 24 h; Potency, µM (top dose mostly 76.6 µM), for the others: top-dose activation (PINK1 increase), hits mostly activators; 0.2% of 410,000 active; AID 624263; active = well fitted activation curve with a large enough effect; inconclusive = small, poorly fitted or top-dose-only effect; cell line not stated here; note: % of control where 0% means no effect; nearly all actives have a fitted effect of over 65% in size
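PINK1 protein level read as immunofluorescence by microplate cytometer in a fixed, stained stable cell line after 24 h exposure to five compound concentrations, with CCCP as control.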
MCF10A rereplic = induces DNA re-replication in MCF 10a normal breast cells; Potency, µM (top dose mostly 46.1 µM), inactives show at the highest dose activity, positive = re-replication, actives largely listed as activators; MCF 10A DNA re-replication, Hoechst nuclear intensity, 48 h; 2.9% of 350,000 active; AID 624296; note: % of control where 0% means no effect; nearly all actives have a fitted effect of over 50% in size
KB-V1 MDR tox = KB-V1 MDR subline cytotoxicity | KB-V1 MDR cells viability, CellTiter-Glo, 72 h | Potency, µM (top dose mostly 46.1 µM), actives largely listed as cytotoxic | 3.4% of 400,000 active; note: % is set by controls: 0 for no effect and ±100 for the full control effect; nearly all actives have a fitted effect of over 60% in size
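Compound-treated KB-V1 multidrug-resistant cells, 72 h, 37 degrees C; viability by CellTiter-Glo. Fitted qHTS curves give the values.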
KB-3-1 tox = kills parental KB-3-1 adenocarcinoma cells | KB-3-1 viability, CellTiter-Glo ATP luminescence, 72 h | Potency, µM (titrated, usually from 46.1 µM), actives largely listed as cytotoxic | 1.4% of 400,000 active | AID 1347075; note: % is set by controls: 0 for no effect and ±100 for the full control effect; nearly all actives have a fitted effect of over 60% in size
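Multi-concentration cytotoxicity screen in KB-3-1 cells grown in DMEM lacking phenol red with 10% FBS. After 72 h at 37 °C with compound, ATP-dependent luminescence was recorded.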
SW480 rerep = DNA re-replication induction in SW480 cells | SW480 DNA re-replication, Hoechst DNA content imaging, 48 h | Potency, µM (titrated, usually from 46.1 µM), for the others: at the highest dose re-replication activation, hits mostly activators | 1.8% of 340,000 active; note: % of control where 0% means no effect; nearly all actives have a fitted effect of over 55% in size
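Cells (250 per well) received 23 nL compound or DMSO by pin tool and were kept 48 hr at 37 C, 5% CO2. Nuclei were then stained with Hoechst for 40 min and scanned for DNA content.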
* hit, by the source's call; i = inactive; ? = inconclusive; · = no result given; [ ] = remark or other dose. Sampled rows, rich in hits. Any-hit rate of the full collection: about 6.7%. Unless noted, calls come from the whole dose curve; as a rule, active = well fitted curve in the direction sought with a large enough effect; inconclusive = small, poorly fitted or top-dose-only effect, or another doubt; inactive = no such curve, though single readings can be large; an effect the other way counts as inactive or inconclusive. Potency is the fitted concentration of half-maximal effect.

SMILES | PINK1 modulator | MCF10A rereplic | KB-V1 MDR tox | KB-3-1 tox | SW480 rerep
COc1cccc(CN2CCCN(S(=O)(=O)c3ccc(Br)cc3)CC2)c1 | -2% | ? | ? | i | ?
O=[N+]([O-])c1cc(S(=O)(=O)Oc2ccccc2)ccc1Cl | -7% | ? | ? | ? | 3.3µM*
c1cncc(CNc2nc(-c3cccnc3)nc3ccccc23)c1 | 2% | 4% | i | i | 2%
CC(C)NC(=S)NN=C1CCC(c2ccccc2)CC1 (configuration not stated) | 0% | -12% | i | i | 21µM*
COc1cc2nc(SCc3ccc(Cl)cc3Cl)n(Cc3cccs3)c(=N)c2cc1OC | 7% | ? | 6.5µM* | 23µM* | -5%
CCOc1ccc(NC(=O)c2ccc(-c3nc(COc4ccccc4)c(C)o3)cc2)cc1 | 2% | · | i | i | ·
Cc1cc(N)n(-c2ccc(Cl)cc2)n1 | -1% | 0% | i | i | -130%
O=C(Cn1c2ccccc2c(=O)c2cc([N+](=O)[O-])ccc21)Nc1ccccc1Cl | -1% | ? | i | i | 16µM*
OCCN1CCN(c2nccn3ccnc23)CC1 | -1% | · | i | i | ·
CCOC(=O)c1ccc(Cl)c(NC(=O)c2ccc(-c3ccccc3)cc2)c1 | · | 3.7µM* | i | ? | -1%
CCc1cc2c(=O)nc3n(c2s1)Cc1ccccc1/C3=C(/O)c1ccccc1Cl | 10% | 6.5µM* | i | i | 9%
COc1ccccc1Nc1nc(N)nc(CCl)n1 | 3% | ? | ? | i | 12µM*
O=C(CCCc1ccccc1)NCCc1ccccc1 | 0% | 0% | i | i | -1%
O=C1c2[nH]nc(-c3ccccc3O)c2C(c2cccc(Cl)c2)N1Cc1ccco1 (configuration not stated) | 3%[38.3 µM] | 7.3µM* | 15µM* | ? | ?
CCN(CC)c1ccc(/C=N/NC(=O)c2nnn(-c3nonc3N)c2C(C)C)c(O)c1 | 14% | 18µM* | i | 1.3µM* | 23µM*
CCOc1ccc(OCC)c(NC(=O)C2CCN(c3ncccn3)CC2)c1 | -2% | -3% | 9.2µM* | i | 4%
COc1cccc(C(=O)Nc2nc3ccc(S(=O)(=O)N4CCCC4)cc3s2)c1 | 5% | · | ? | 13µM* | ·
Cc1cc(/C=N/NC(=O)Cn2c3ccccc3c(=O)c3ccccc32)c(C)n1-c1ccccc1 | 3% | 21µM* | i | i | 28%
Cc1cccc(COC[C@H](Cc2ccccc2)N2CCN(C(=O)c3cccc(Cl)c3)CCC2=O)c1 | 3% | · | 18µM* | ? | ·
COc1ccccc1C(=O)N1CCCC(c2nc(-c3cc(OC)c(OC)c(OC)c3)no2)C1 (configuration not stated) | 0% | 16% | 4.6µM* | i | -1%
COc1ccc(CCn2c(=N)c(S(=O)(=O)c3ccccc3)cc3c(=O)n4ccccc4nc32)cc1 | 1% | 3.7µM* | i | i | 6%
Cc1ccc(Sc2ccc([N+](=O)[O-])cc2[N+](=O)[O-])nc1 | 7% | ? | i | ? | ?
COc1ccc(C2=NN(c3ccccc3)C(c3ccc(OC)c(OC)c3)C2)cc1 (configuration not stated) | 1% | ? | i | ? | 15µM*
O=C(NC1CCCCC1)C1CCN(c2nnnn2-c2ccccc2)CC1 | 4%[38.3 µM] | -3% | ? | i | -8%
NC(=S)NNC(=O)[C@@H]1CCCC[C@@H]1C(=O)O | 2% | -8% | i | i | 0.52µM*
Cc1cc(Cl)ccc1NC(=O)C1CCCN1S(=O)(=O)c1ccc2c(c1)CCCC(=O)N2 (configuration not stated) | 1% | · | i | i | ·
COc1ccc(-c2cc(-c3ccc(C)cc3)nc3c2COc2ccccc2-3)cc1 | 2% | · | i | i | ·
NCCc1c(C(=O)O)[nH]c2ccc([N+](=O)[O-])cc12 | 1% | 1% | 10µM* | ? | 0%
COc1cc(C(=O)NCc2ccc(S(N)(=O)=O)cc2)ccc1OCC(=O)N1CCOCC1 | 0% | -8% | i | i | -11%

Source: PubChem
